Experiment [1] concerns the target T1, Aurora kinase A (Homo sapiens) (UniProt O14965).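 Note: values are mean percent inhibition.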
T1 sequence (whole entry): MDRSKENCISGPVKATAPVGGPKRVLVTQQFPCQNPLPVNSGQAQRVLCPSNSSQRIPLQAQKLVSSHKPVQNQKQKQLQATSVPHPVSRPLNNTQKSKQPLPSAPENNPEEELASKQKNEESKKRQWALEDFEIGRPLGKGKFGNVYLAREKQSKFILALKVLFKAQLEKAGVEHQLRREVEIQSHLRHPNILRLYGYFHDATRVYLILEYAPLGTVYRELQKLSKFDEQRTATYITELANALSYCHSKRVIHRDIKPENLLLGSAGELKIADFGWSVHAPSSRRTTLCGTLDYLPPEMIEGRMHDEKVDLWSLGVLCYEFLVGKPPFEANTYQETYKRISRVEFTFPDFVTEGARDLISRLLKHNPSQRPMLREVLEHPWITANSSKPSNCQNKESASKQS
Conditions: at 1 µM.

Experiment [2] deals with Aurora kinase B (Homo sapiens) (UniProt Q96GD4). As to conditions: at 0.1 µM.
Aurora kinase B (Homo sapiens), sequence (Q96GD4 whole entry): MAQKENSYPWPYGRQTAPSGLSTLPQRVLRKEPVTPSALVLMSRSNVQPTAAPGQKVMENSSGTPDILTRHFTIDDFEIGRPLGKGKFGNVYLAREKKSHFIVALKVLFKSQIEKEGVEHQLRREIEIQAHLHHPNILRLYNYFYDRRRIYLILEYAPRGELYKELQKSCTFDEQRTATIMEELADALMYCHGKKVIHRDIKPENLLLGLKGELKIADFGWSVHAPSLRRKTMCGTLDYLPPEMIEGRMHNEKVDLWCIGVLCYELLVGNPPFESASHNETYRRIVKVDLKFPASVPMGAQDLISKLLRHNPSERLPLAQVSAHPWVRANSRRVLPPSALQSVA
The target is the same in experiment [3]. Conditions: at 1 µM.
The target of experiment [4] is T2, Aurora kinase C (Homo sapiens) (UniProt Q9UQB9).
T2 sequence (whole entry): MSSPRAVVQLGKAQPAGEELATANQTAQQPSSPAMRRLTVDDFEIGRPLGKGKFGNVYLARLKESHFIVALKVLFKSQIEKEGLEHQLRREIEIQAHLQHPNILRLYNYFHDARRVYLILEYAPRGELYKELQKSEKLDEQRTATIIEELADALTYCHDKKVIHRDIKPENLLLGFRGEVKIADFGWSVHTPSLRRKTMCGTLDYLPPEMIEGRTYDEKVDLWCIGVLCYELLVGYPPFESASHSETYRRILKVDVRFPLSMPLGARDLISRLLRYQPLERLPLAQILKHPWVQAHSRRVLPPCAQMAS
As to conditions: at 0.1 µM.

Experiment [5] concerns the target T2, Aurora kinase C (Homo sapiens). Conditions: at 1 µM.
Experiment [6] addresses Serine/threonine-protein kinase 10 (Homo sapiens) (UniProt O94804). As to conditions: at 0.1 µM.
For experiment [7] the target is unchanged. Conditions: at 1 µM.
The target in experiment [8] is T3, Mitogen-activated protein kinase kinase kinase kinase 2 (Homo sapiens) (UniProt Q12851).
T3 sequence (whole entry): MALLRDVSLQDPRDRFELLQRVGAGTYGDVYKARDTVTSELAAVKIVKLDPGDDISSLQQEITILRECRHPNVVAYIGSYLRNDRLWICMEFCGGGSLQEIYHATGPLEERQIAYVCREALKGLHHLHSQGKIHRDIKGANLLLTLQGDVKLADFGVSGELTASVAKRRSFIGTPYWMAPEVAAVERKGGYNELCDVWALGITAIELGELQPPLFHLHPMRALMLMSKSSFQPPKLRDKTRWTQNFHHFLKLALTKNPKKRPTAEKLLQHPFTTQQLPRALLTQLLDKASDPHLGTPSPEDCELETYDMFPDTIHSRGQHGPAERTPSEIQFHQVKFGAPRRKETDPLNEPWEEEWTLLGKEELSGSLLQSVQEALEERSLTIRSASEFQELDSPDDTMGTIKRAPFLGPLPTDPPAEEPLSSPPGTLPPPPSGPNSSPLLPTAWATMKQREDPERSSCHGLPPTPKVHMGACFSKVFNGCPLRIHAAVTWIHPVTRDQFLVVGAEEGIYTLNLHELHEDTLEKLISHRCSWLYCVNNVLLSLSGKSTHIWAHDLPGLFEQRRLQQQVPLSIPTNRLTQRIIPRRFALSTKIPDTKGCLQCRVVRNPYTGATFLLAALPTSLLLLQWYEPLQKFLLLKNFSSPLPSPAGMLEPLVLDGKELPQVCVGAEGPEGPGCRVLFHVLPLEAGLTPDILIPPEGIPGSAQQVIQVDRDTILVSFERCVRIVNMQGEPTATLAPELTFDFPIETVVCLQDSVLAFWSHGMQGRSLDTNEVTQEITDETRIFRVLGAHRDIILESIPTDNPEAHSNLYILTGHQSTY
As to conditions: at 0.1 µM.

Experiment [9] has as its target T3, Mitogen-activated protein kinase kinase kinase kinase 2 (Homo sapiens). As to conditions: at 1 µM.
The target of experiment [10] is Mitogen-activated protein kinase kinase kinase kinase 4 (Homo sapiens) (UniProt O95819). Conditions: at 0.1 µM.
Mitogen-activated protein kinase kinase kinase kinase 4 (Homo sapiens), sequence (O95819 2-1239 limits assumed): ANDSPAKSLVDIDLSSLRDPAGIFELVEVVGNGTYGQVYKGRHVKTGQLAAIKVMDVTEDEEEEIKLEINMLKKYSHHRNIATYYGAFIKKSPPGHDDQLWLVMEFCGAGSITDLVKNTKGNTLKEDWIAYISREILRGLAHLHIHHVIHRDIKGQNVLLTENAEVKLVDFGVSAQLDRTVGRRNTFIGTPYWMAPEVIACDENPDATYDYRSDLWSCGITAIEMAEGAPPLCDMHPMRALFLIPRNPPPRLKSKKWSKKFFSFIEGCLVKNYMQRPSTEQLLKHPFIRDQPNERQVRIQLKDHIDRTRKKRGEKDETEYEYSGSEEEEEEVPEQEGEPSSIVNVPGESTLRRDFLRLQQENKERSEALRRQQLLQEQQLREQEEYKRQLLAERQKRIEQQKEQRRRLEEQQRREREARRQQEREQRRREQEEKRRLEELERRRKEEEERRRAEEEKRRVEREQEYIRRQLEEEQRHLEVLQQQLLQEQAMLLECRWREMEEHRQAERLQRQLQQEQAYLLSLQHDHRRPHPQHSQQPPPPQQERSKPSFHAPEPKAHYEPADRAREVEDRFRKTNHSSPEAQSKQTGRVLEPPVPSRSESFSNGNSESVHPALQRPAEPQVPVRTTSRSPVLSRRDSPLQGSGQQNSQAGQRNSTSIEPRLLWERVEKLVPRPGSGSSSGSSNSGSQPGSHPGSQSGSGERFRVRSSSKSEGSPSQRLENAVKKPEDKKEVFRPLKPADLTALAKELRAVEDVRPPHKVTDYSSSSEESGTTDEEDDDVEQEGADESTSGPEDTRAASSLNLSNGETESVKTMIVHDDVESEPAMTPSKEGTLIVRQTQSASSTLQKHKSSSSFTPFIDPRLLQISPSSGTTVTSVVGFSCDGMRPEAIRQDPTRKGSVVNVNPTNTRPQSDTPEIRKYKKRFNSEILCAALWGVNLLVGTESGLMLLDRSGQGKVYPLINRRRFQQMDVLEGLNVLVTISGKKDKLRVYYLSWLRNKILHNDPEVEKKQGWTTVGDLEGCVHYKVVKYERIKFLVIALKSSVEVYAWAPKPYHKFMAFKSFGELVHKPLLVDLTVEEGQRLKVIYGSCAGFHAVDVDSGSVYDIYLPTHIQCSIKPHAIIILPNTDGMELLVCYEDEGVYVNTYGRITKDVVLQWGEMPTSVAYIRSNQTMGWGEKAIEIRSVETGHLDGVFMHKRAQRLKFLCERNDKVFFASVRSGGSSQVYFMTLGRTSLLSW
Experiment [11] has the same target. As to conditions: at 1 µM.
The target in experiment [12] is Dual specificity mitogen-activated protein kinase kinase 1 (Homo sapiens) (UniProt Q02750). Conditions: at 0.1 µM.
Dual specificity mitogen-activated protein kinase kinase 1 (Homo sapiens), sequence (Q02750 whole entry): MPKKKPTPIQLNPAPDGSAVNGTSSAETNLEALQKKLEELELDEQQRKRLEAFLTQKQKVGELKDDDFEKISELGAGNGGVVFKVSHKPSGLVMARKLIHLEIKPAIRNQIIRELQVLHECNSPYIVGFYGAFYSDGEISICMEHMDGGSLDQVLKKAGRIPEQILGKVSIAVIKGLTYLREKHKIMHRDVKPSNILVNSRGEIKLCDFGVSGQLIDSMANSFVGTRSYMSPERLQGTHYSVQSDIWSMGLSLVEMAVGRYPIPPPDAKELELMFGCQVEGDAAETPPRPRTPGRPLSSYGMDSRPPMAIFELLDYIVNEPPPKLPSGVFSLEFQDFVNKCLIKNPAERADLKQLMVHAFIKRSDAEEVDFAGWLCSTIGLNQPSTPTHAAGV
Experiment [13] shares this target. Conditions: at 1 µM.
The target in experiment [14] is Misshapen-like kinase 1 (Homo sapiens) (UniProt Q8N4C8). As to conditions: at 0.1 µM.
Misshapen-like kinase 1 (Homo sapiens), sequence (Q8N4C8 whole entry, looked up): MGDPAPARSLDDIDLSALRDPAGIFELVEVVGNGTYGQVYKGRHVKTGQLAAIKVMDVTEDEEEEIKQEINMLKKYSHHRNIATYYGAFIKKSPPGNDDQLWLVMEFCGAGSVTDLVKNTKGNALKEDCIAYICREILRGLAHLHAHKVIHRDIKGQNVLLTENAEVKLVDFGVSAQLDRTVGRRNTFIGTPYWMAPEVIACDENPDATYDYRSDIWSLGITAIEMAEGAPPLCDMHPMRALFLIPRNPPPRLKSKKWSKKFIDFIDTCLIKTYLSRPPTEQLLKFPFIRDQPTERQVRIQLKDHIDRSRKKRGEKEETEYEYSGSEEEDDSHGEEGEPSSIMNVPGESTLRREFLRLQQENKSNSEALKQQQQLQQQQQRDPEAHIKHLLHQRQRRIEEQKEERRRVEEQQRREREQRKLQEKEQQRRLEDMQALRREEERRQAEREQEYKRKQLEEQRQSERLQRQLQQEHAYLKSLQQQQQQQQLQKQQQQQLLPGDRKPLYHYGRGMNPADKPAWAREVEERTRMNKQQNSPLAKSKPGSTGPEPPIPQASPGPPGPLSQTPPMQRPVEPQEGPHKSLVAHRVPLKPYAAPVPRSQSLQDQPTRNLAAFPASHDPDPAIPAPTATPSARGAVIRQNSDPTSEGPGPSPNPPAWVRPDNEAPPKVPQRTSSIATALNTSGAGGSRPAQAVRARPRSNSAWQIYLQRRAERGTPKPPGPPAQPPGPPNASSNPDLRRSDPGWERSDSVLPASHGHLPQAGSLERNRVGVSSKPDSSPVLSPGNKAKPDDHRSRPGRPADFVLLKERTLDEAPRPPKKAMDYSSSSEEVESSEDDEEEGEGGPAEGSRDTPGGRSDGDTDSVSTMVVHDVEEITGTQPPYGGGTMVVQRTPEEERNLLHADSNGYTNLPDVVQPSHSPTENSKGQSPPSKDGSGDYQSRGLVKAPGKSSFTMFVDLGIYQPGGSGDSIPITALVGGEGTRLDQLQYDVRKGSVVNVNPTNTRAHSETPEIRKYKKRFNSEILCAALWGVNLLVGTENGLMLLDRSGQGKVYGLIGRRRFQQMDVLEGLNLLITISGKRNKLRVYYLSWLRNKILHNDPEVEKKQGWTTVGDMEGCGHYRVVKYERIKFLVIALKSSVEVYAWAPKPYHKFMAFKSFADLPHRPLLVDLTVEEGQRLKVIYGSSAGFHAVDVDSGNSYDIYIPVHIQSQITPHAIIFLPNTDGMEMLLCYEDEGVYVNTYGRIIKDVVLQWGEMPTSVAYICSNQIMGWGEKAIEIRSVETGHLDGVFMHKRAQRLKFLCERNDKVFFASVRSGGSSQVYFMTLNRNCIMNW
The target is the same in experiment [15]. Conditions: at 1 µM.
Experiment [16] concerns the target T4, Serine/threonine-protein kinase 4 (Homo sapiens) (UniProt Q13043).
T4 sequence (whole entry): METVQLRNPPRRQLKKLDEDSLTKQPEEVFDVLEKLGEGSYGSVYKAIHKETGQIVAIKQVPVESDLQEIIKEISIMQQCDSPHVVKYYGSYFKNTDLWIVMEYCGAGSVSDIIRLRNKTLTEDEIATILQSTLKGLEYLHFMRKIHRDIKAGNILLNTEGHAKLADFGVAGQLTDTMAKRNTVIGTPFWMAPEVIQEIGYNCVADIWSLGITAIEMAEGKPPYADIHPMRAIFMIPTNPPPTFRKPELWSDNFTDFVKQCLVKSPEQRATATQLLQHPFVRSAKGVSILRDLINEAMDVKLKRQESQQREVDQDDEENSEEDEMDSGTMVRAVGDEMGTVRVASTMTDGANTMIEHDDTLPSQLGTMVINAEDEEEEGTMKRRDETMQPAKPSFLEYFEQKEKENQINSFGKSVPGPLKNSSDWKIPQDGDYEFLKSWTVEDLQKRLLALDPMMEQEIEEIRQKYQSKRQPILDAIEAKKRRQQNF
Conditions: at 0.1 µM.

Experiment [17] has as its target T4, Serine/threonine-protein kinase 4 (Homo sapiens). As to conditions: at 1 µM.
The target of experiment [18] is T5, Serine/threonine-protein kinase 3 (Homo sapiens) (UniProt Q13188).
T5 sequence (whole entry): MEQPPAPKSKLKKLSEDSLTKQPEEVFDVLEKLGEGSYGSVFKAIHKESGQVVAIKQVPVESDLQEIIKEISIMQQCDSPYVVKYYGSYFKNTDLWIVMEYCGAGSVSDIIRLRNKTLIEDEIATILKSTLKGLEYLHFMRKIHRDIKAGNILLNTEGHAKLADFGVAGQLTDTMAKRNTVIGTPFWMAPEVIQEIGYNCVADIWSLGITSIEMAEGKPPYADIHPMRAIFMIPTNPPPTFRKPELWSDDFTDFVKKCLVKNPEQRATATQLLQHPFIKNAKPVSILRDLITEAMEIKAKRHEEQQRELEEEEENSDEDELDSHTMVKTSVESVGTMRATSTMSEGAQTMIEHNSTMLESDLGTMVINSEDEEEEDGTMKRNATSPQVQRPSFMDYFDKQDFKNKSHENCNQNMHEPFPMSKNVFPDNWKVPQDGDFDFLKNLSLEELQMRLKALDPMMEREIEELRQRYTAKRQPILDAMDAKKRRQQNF
As to conditions: at 0.1 µM.

The target in experiment [19] is T5, Serine/threonine-protein kinase 3 (Homo sapiens). As to conditions: at 1 µM.
The target of experiment [20] is Serine/threonine-protein kinase 26 (Homo sapiens) (UniProt Q9P289). Conditions: at 0.1 µM.
Serine/threonine-protein kinase 26 (Homo sapiens), sequence (Q9P289 2-416 limits assumed): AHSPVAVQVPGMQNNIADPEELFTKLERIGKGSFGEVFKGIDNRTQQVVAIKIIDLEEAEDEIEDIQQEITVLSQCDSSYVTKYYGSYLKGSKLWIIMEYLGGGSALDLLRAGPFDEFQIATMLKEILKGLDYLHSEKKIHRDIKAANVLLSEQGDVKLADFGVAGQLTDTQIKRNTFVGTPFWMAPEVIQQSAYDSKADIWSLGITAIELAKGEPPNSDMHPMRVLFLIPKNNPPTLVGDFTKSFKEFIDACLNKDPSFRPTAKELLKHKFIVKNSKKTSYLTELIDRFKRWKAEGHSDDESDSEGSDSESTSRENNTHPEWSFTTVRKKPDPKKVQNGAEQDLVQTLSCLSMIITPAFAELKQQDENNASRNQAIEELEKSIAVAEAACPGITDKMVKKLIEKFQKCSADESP

Serine/threonine-protein kinase 10 (Homo sapiens), sequence (O94804 whole entry, looked up): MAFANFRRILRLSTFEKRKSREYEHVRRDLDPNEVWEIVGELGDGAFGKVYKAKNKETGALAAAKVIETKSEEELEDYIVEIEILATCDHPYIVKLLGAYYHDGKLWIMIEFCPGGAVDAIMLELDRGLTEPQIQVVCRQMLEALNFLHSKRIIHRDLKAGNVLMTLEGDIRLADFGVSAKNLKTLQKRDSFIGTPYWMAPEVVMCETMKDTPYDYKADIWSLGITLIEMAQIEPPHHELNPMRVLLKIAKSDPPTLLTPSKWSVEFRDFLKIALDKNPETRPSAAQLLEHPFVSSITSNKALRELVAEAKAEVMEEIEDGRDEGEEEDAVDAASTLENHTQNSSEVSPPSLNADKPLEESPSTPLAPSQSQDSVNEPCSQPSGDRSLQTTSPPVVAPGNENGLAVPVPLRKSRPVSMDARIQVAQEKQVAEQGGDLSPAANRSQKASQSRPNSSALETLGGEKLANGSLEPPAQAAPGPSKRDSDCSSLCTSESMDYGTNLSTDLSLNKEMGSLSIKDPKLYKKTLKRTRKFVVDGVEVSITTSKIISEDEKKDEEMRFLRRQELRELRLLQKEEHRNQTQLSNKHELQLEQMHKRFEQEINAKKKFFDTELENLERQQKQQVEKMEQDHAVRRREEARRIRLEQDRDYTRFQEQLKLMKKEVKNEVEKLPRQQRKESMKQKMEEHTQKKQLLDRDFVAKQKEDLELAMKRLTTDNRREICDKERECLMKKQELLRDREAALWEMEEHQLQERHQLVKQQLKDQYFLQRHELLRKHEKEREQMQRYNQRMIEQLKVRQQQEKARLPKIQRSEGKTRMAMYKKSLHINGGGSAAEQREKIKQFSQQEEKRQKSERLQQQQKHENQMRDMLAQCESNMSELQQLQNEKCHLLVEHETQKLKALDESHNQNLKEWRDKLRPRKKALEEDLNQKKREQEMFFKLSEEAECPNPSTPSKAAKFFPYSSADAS

As a reminder, the inhibition is the drop in the measured response relative to a control, in per cent. On to `COc1cc(N2CCN(C(C)C)CC2)ccc1Nc1nc(Nc2cccc3ncccc23)c2cc[nH]c2n1`, for which the inhibition in experiment [1] is 4.47%; in experiment [2], 0.66%; in [3], 4.9%; in [4] it was 0.27%; in [5] it was -0.31%; in experiment [6], 1.54%. For the same compound, the inhibition in [7] was 0.74%; in experiment [8], 2.02%; in [9], 2.89%; in [10], 1.88%; in [11], 8.08%; in experiment [12] it was -1.29%. For the same compound, the inhibition in experiment [13] was 0.07%; in [14] it was 0.56%; in experiment [15], 6.73%; in experiment [16], -1.1%; in experiment [17], 0.07%; in experiment [18], 0.03%. Further, the inhibition was 0.57% in experiment [19] and -0.29% in experiment [20].

In the case of `CN1CCC(n2cnc(-c3ccc(F)cc3)c2-c2ccnc(NCCO)n2)CC1`, the inhibition in experiment [1] was 9.26%; in experiment [2] it was 4.23%; in experiment [3], 4.96%; in [4], 1.22%; in [5], -3.16%; in experiment [6] it was 4.56%. For the same compound, the inhibition in experiment [7] turned out to be 8.57%; in experiment [8], 1.01%; in [9], 1.59%; in [10] it was 7.52%; in experiment [11], 17.5%; in [12], 4.13%. In addition, the inhibition in experiment [13] is 5.25%; in experiment [14], 7.76%; in experiment [15], 15.8%; in [16], 7.06%; in experiment [17], 10.4%; in experiment [18] it was 7.55%. The values for the inhibition in [19] and in [20] were 9.48% and -1.24%, respectively.

On to `O=C(O[C@H]1CN[C@H](C#Cc2cc3ncnc(Nc4ccc5c(ccn5Cc5cc(F)ccc5F)c4)c3s2)C1)N1CCOCC1`, for which the inhibition in experiment [1] is 9.24%; in [2], 5.02%; in experiment [3], 8.88%; in experiment [4] it was 1.44%; in [5] it was 9.49%; in experiment [6] it was 8.09%. The inhibition in experiment [7] turned out to be 7.76%; in [8], 1.18%; in experiment [9] it was 2.82%; in [10], 5.04%; in experiment [11], 5.63%; in experiment [12], 5.1%. In addition, the inhibition in experiment [13] came out at 5.26%; in experiment [14], 5.96%; in experiment [15] it was 5.37%; in [16] it was 2.68%; in [17], 4.43%; in experiment [18], 2.54%. For the same compound, the inhibition in experiment [19] was 1.92%; in experiment [20], -1.74%.

`FC(F)(F)CNc1nccc(-c2cnn3ncccc23)n1`: the inhibition in experiment [1] was found to be 1.83%; in experiment [2] it was 1.65%; in experiment [3], 4.22%; in [4] it was 0.63%; in [5], 2.77%; in experiment [6] it was 2.56%. In addition, the inhibition was 6.33% in experiment [7]; -0.83% in experiment [8]; 1.5% in experiment [9]; 1.9% in experiment [10]; 3.37% in [11]; 1.61% in experiment [12]. Further, the inhibition in experiment [13] was 2.41%; in experiment [14] it was 3.42%; in experiment [15], 3.44%; in experiment [16], 3.65%; in [17], 3.82%; in experiment [18] it was 6.06%. Also, the values for the inhibition in experiment [19] and in experiment [20] were 6.67% and -0.96%, respectively.

For the origin of these results see ChEMBL document CHEMBL1961873, “Compounds: GSK PKIS; Assays: Nanosyn kinase panel” (2012).
